A selection: hits, their analogues and other compounds. The true share with any hit is near 3.4%.
GPR151 activ: activators of human GPR151; AID 1508602; Q8TDV0; activation, % at 11.2 µM; PathHunter beta-arrestin GPR151 cells, luminescence; actives 1% (n = 650,000); in the data active = activation above about 4.9%
FBW7 act: activators of human E3 ligase FBW7. actives 0.13% (n = 650,000). AID 1259310. normalized activity (activation), % at 26.1 µM. AlphaScreen FBW7–phospho-cyclin E peptide binding, activator screen. Q969H0; in the data active = normalized activity above about 1.9%;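 note: purified mutant Fbw7 with reduced substrate affinity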
Target sequence (Q969H0 whole entry, looked up): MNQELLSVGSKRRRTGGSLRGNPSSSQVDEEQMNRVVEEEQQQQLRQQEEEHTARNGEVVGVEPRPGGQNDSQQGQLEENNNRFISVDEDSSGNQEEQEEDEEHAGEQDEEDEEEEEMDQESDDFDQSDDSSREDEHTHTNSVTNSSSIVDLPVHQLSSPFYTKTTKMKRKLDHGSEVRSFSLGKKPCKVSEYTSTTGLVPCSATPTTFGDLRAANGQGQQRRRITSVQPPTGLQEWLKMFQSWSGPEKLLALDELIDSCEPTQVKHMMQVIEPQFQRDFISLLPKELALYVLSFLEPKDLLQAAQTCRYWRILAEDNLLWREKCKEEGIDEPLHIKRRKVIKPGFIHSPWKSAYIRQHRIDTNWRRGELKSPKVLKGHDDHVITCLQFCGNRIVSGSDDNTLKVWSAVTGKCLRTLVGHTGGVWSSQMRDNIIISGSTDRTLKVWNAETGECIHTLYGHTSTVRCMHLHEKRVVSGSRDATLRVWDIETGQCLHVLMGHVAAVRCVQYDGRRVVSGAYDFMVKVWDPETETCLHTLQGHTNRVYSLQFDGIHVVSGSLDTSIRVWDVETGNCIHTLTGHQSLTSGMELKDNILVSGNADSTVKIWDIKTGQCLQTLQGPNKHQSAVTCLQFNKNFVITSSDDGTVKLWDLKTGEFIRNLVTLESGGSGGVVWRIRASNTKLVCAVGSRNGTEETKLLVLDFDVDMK
MITF inh: blocks human microphthalmia-associated transcription factor; O75030; AlphaScreen MITF homodimerization, bead proximity signal; inhibition, % at 2.6 µM; actives 0.91% (n = 650,000); in the data active = inhibition above about 50%
TEAD-YAP inh: TEAD-YAP interaction inhibition; HEK-TIYL cells, TEAD-Gal4/YAP UAS-luciferase luminescence; inhibition, % at 9.12 µM; actives 1.4% (n = 640,000); AID 1259422; in the data active = inhibition above about 32%
MITF confirm: confirmation of human MITF inhibitors | shares compounds with MITF inh | AlphaScreen MITF homodimerization, biotin/His-MITF beads | inhibition, % at 2.6 µM | actives 16% (n = 4,700) | AID 1259372;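 active = inhibition above a cutoff derived from the DMSO control wells, cut at about 28% in these data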;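 note: inhibitors lower the bead chemiluminescence by keeping MITF from dimerizing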
AS interf DR: AlphaScreen optical interference, dose response counter-screen; shares compounds with MITF inh; AlphaScreen optical interference counterscreen, cell-free; IC50, µM; actives 6% (n = 480); AID 1259373; call rule not given here
AlphaScreen intf2: optically interferes with AlphaScreen signal; shares compounds with MITF inh; AID 1259376; actives 7.6% (n = 4,700); inhibition, % at 2.6 µM; LysRS AlphaScreen counterscreen, signal interference, triplicate;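 active = inhibition above a cutoff derived from the DMSO control wells, cut at about 30% in these data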
A number is an active result; n = inactive; x = not tested or not shown.

SMILES	GPR151 activ	FBW7 act	MITF inh	TEAD-YAP inh	MITF confirm	AlphaScreen intf2	others
CCOc1ccc2nc(NC(=O)c3cccs3)sc2c1	n	n	n	n	x	x
COc1cc(/C=N/O)cc(Cl)c1OC	n	n	n	n	x	x
CC(=O)N1CC(C)Sc2cc(S(=O)(=O)N3CCCCC3)ccc21 (stereo not given)	n	n	n	n	x	x
CCC(C)NCCOCCOc1ccc(C)cc1OC (stereo not given)	n	n	54	n	n	n
CN(C)C=Nc1cc2c(cc1[N+](=O)[O-])OCCO2	n	n	51	n	n	n
COCCCNc1ncnc2sc(C)c(C)c12	n	n	68	n	n	n
Cn1c2c(c(=O)n(C)c1=O)C(c1ccc(Cl)cc1)C1=C(CCCC1=O)N2 (stereo not given)	n	n	n	n	x	x
CSc1ccc2nc(NC(=O)c3ccc(F)cc3)sc2c1	n	n	n	n	x	x
CCN1CCN(C(=O)CS(=O)Cc2nc(-c3cccc(C)c3)oc2C)CC1 (stereo not given)	n	n	n	n	x	x
COc1cc(-c2ccnc(N)n2)ccc1NC(=O)[C@H]1COc2ccccc2O1	n	2.5	66	n	52	n	AS interf DR=n
CCOc1ccc(S(=O)(=O)N2CCN(CC(O)c3ccccc3)CC2)cc1 (stereo not given)	n	n	n	n	x	x
CCN1CCN(CCOc2ccc(Br)cc2C)CC1	n	n	57.5	n	n	n
C=CC[C@@H]1CC=C[C@@H](C)N1C(=O)CC1(c2ccc(OC)cc2)CC(=O)N(C2CC2)C1=O (stereo not given in full)	n	n	n	n	x	x
CC(C)(C)c1ccc(C(=O)Nc2ccc(NC(=O)c3ccc([N+](=O)[O-])o3)cc2)cc1	n	n	n	n	x	x
COCCSc1nnc(-c2cnccn2)n1C	n	n	75	n	n	n
Fc1ccccc1CN1CCC(N2CCN(c3ccccc3)CC2)CC1	n	n	53	n	n	n
Oc1ccccc1C(Nc1nccs1)c1ccc2cccnc2c1O (stereo not given)	n	n	n	n	x	x
CC1CN(C(=O)c2ccccc2)OC(c2c[nH]c3ccccc23)O1 (stereo not given)	n	n	n	n	x	x
O=C1N[C@@H](CSCc2ccccc2)C(=O)N2CCN(C(=O)NCc3ccccc3)C[C@H]12	n	n	80	n	73	n	AS interf DR=n
COc1ccccc1OCC#CCNC1CCCC1	n	n	55	n	n	n
COc1cccc(CN2CCc3nnc(CCNC(=O)c4ccco4)n3CC2)c1OC	n	n	n	n	x	x
N#Cc1ccccc1CNCc1ccc(Cl)cc1	n	n	52	n	n	n
COc1ccc(-c2cc3nc(C)c(CCC(=O)N4CCCC4)c(C)n3n2)c(OC)c1	n	n	n	n	x	x
O=C(CCC(=O)N1CCN(c2ccccc2)CC1)N1CCN(c2ccccc2)CC1	n	n	n	n	x	x
CN1CCN(CC(=O)Nc2c3c(nc4c2CCC4)CCCC3)CC1	n	n	74	n	n	n
SMILES	GPR151 activ	FBW7 act	MITF inh	TEAD-YAP inh	MITF confirm	AlphaScreen intf2	others
CCCCc1nc2ccccc2c(NC(=O)CN2CCN(C(=O)c3ccccc3)CC2)c1CCC	n	n	62	n	n	n
CC(=O)c1ccc(S(=O)(=O)N(CCCO)Cc2cc3cc(C)c(C)cc3[nH]c2=O)cc1	n	n	74	n	n	n
COc1cc(OC)c(OC)cc1CN1CCN(Cc2ccco2)CC1	n	n	81.1	n	n	n
c1ccc2c(c1)ncn2Cc1nnc2sc(-c3ccc4c(c3)OCCO4)nn12	n	n	n	n	x	x
O=C(Nc1ccc2[nH]ncc2c1)C1CCN(C(=O)[C@@H](O)c2ccccc2Cl)C1 (stereo not given in full)	n	n	n	n	x	x
N#Cc1cc[n+](CC(=O)c2cccc([N+](=O)[O-])c2)cc1	n	n	63	n	n	n
O=C(CC(NCCO)C(=O)O)Nc1cccc2ccccc12 (stereo not given)	n	n	n	n	x	x
COc1cc(CN2CCN(Cc3ccco3)CC2)cc(OC)c1OC	n	n	71	n	n	n
CSCCCNC(=O)CCc1nnc(CCCCc2ccccc2)o1	n	n	n	n	x	x
CCc1ccccc1OCCOCCN1CCN(C)CC1	n	n	58	n	n	n
O=S(=O)(c1ccccc1C(F)(F)F)N1CCC(c2nc3ccccc3[nH]2)CC1	n	n	73	n	78	n	AS interf DR=n
COc1cc(/C=c2/sc3ncnn3c2=O)ccc1OCC(C)C	n	n	n	n	x	x
O=C(c1ccc2ccccc2c1)N1CCN(c2ccccn2)CC1	n	n	n	n	x	x
COC(=O)C1=C(C)n2nnnc2NC1c1cc2ccccc2o1 (stereo not given)	n	n	77.0	n	n	n
CC1NC(=O)NC1CCCCCC(=O)OCC(=O)c1ccccc1 (stereo not given)	n	n	115	n	118	100
